# Pf growth 96h: P. falciparum growth inhibition at 96 hour, primary screen for plastid delayed-death inhibitors | AID 504834 | P. falciparum luciferase reporter growth, 96 h | 320,000 tested, 6.9% active | Potency, µM (series often up to 28.7 µM), for the others: at the top dose activity change, negative = inhibition, hits mostly inhibitors; note: potency is the fitted concentration of half-maximal effect
#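 Plates of compound plus infected erythrocytes (2% hematocrit, 0.05% parasitemia final) incubate 96 hours, 37 C, 5% CO2. Detection reagent added; reduced luminescence from the parasites' luciferase reporter flags inhibition.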
# LASV entry inh: Lassa virus entry inhibition; 300,000 tested, 1.2% active; Lassa virus pseudotype entry inhibition, cell reporter; Potency, µM (top dose mostly 37.9 µM), without a hit: top-dose activity change, negative = inhibition, actives largely listed as inhibitors; calls by dose curve; tested in HEK293 cells; note: potency is the fitted concentration of half-maximal effect; nearly all actives have a fitted effect of over 50% in size
# Pf growth 48h: P. falciparum growth inhibition at 48 hours (one generation); 310,000 tested, 5.9% active; Potency, µM (series often up to 28.7 µM), inactives show top-dose activity change, negative = inhibition, most hits filed as inhibitors; P. falciparum luciferase growth in erythrocytes, 48 h; note: potency is the fitted concentration of half-maximal effect
#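 Read-out is firefly luciferase luminescence from an integrated reporter in P. falciparum, so falling signal marks reduced parasite growth. Infected erythrocytes were at 2% hematocrit and 0.1% parasitemia (final) in Albumax-supplemented RPMI 1640.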
# HCV inhibitor: inhibitors of hepatitis C virus infection; Huh7.5.1 HCVcc-Cre infection, luciferase reporter, 44 h; Potency, µM (titrated, usually from 41.8 µM), inactives show at the highest dose activity change, negative = inhibition, most hits filed as inhibitors; 340,000 tested, 3.4% active; AID 651820; note: potency is the fitted concentration of half-maximal effect
#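 HCVcc-Cre virus at an moi near 0.5 was added right after compound to cells cultured 4 h from seeding (1,000 cells/well). Luciferase activity was determined 44 h later, 15 min after substrate addition at RT.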
# HCMV antiviral: blocks human cytomegalovirus replication; HFF cells, HCMV-luciferase reporter, 72 h; hits give low values; activity change, negative = inhibition, % at 57.5 µM; 410,000 tested, 4.5% active; in the data active = activity change below about -60%; inconclusive = no clear call, values can overlap the other calls; inactive = above about -39%
#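 Compounds were evaluated in HFFs infected with an HCMV luciferase reporter virus (MOI 1 PFU/cell). Luciferase in lysates collected 72 h post infection served as the replication measure.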
# MARV entry inh: Marburg virus entry inhibition; Marburg virus pseudotyped entry inhibition, cell reporter; Potency, µM (titrated, usually from 37.8 µM), without a hit: at the highest dose activity change, negative = inhibition, hits mostly inhibitors; 300,000 tested, 1.8% active; AID 540276; calls by dose curve; tested in HEK293 cells; note: potency is the fitted concentration of half-maximal effect
# An asterisk follows results filed as active; ? = inconclusive; / = no result given; ! = repeats disagree; [ ] = another dose, or the depositor's remark. A selection: hits, their analogues and other compounds. The true share with any hit is near 14%. Unless noted, calls come from the whole dose curve; as a rule, active = well fitted inhibition curve with a large enough effect; inconclusive = small, poorly fitted or top-dose-only effect, or another doubt; inactive = no such curve, though single readings can be large or run the other way. % is set by controls: 0 for no effect and ±100 for the full control effect.
SMILES,Pf growth 96h,LASV entry inh,Pf growth 48h,HCV inhibitor,HCMV antiviral,MARV entry inh
Cc1ccc(C)c(S(=O)(=O)c2cn(Cc3ccccc3)c3cc(N4CCCC4)c(F)cc3c2=O)c1,/,-2%[46.1 µM],/,/,19,/
Cc1cccc(CSc2nc3sc(C)c(C)c3c(=O)n2Cc2ccco2)c1,/,4%,15µM*,-6%,-8,15%
Nc1c(Cl)ncnc1N/N=C/c1ccccn1,2.9µM*,2.5µM*,2.1µM*,?,-99*,?
N#Cc1ccc(CSc2nnc(COc3ccccc3)n2-c2ccccc2)cc1,?,-12%,/,?,-20,-22%
C=C(C)[C@@H]1CCC2(C(=O)O)CC[C@]3(C)[C@H](CC[C@@H]4[C@@]5(C)CCC(=O)C(C)(C)[C@@H]5CC[C@]43C)[C@@H]12 (stereo partly specified),?,-9%,?,?,?,-18%
Cc1cccc(/C=C/c2nc3ccccc3c(=O)[nH]2)c1,-19%,3.5µM*,-16%,-8%,7,?
CCOC(=O)c1c(-c2ccccc2)oc2ccc(NS(=O)(=O)c3ccc(C)cc3C)cc12,/,-15%[46.1 µM],/,/,29,?
CCOc1ccc(C(=O)Nc2cccc(NC(=O)c3ccc(C(C)(C)C)cc3)c2)cc1Br,/,-20%[46.1 µM],/,/,75,/
CC(c1nccs1)N(C)c1nc2nonc2nc1N(C)C (stereo unspecified),13µM*,11%[46.1 µM],8%,8%,0,6%[46.1 µM]
Cc1cc(C)c2cc(CN(Cc3ccco3)C(=O)NCc3ccccc3)c(=O)[nH]c2c1,15µM*,?,0%,?,-29,2.8µM*
Cc1cccc(C)c1NC(=O)C(C1CC1)N1C(=O)C(=O)c2ccccc21 (stereo unspecified),/,/,/,/,-7,/
Cc1ccc(-n2nnnc2SCC(=O)Nc2ccccc2N2CCCCC2)cc1C,?,?,2.3µM*,10µM*,-27,13µM*
CCN(Cc1ccccc1)S(=O)(=O)c1ccc(C(=O)N(CCCN(C)C)c2nc3cc4c(cc3s2)OCCO4)cc1,?,?,?,11µM*,-34,?
COc1ccc(NC(=O)COc2ccc(N(C)S(=O)(=O)c3ccc(C)cc3)cc2)cc1,-27%,-5%,-24%,?,21,-13%
Cc1cc(C)c2c(CN3CCN(Cc4ccccc4)CC3)cc(=O)oc2c1,-14%,/,-7%,?,-62*,/
CCC(=O)O[C@@](Cc1ccccc1)(c1ccccc1)[C@@H](C)CN(C)C,-2%[12.8 µM],/,-4%[12.8 µM],/,/,/
CCOC(=O)c1ccc(N2C(=O)c3[nH]nc(-c4ccccc4)c3C2c2ccc(CC)cc2)cc1 (stereo unspecified),/,?,/,/,-105*,?
O=C(Nc1ccc2c(c1)CCC2)C1CCCO1 (stereo unspecified),/,12%,90%,-2%,36,?
CCCC1S/C(=N/N=C/c2ccc(OC)cc2)N(Cc2ccc(OC)cc2)C1=O (stereo unspecified),10µM*,?,?,-11%,?,7%
CN(C)c1ccc(CNC(=O)c2cnc(N3CCNC3=O)s2)cc1,/,/,/,/,8,/
CCOC(=O)c1cccc(NS(=O)(=O)c2cc3c(cc2C)NC(=O)CO3)c1,/,0%[46.1 µM],/,/,-23,/
Cc1nn(C)cc1/C=N/NC(=S)Nc1ccccc1,-144%,-12%,12%,?,21,7.3µM*
CC1=NN(c2ccccc2)C(=O)/C1=C/C=C/c1ccc(N(C)C)cc1,?,/,?,-21%,7,/
C/C(=N\NC(=O)CCCNc1ccc(C)cc1)c1ccccn1,?,-20%,?,?,-67*,6.5µM*
O=C(Nc1ccccc1SCC1CSc2nc3ccccc3c(=O)n21)c1ccccc1Cl (stereo unspecified),?,?,?,3%,?,?
SMILES,Pf growth 96h,LASV entry inh,Pf growth 48h,HCV inhibitor,HCMV antiviral,MARV entry inh
Cc1oc(-c2ccc(Cl)cc2)nc1CN1CCCC(C(=O)N2CCN(C(=O)c3ccco3)CC2)C1 (stereo unspecified),?,/,/,2µM*,-39,-10%
Cc1ccc(NC2(c3nnnn3-c3c(C)cccc3C)CCCCC2)cc1,?,?,13µM*,?,-74*,?
CCCc1nc2ccccc2c(C(=O)N(CC)CC(=O)NCc2cccs2)c1CC,?,1%,?,?,6,1%[46.1 µM]
CCOc1ccc(-c2nnn(CC(=O)NCc3ccc(C)cc3)n2)cc1,7.4µM*,?,1%,-2%,?,?
CC(C)CC(c1nnnn1Cc1ccco1)N1CCN(c2cccc(Cl)c2)CC1 (stereo unspecified),498%,?,?,-14%,-2,8.9µM*
Cc1c2cnn(CC(=O)NCCN3CCOCC3)c(=O)c2c(C)n1Cc1ccc(F)cc1,40%,/,-6%,12%,-72*,/
COc1ccc(N2CCN(Cc3cc(=O)oc4c3ccc3ccccc34)CC2)cc1,12µM*,/,-16%,/,/,/
O=C1[C@@H]2[C@H]3[C@H](O)[C@H](O)CC(=NOC[C@@H](O)COCc4ccco4)[C@H]3CC[C@H]2C(=O)N1C[C@@H]1CCCO1,/,/,/,/,/,4%[14.2 µM]
Cc1ccccc1-c1nc(CN(Cc2c(C)nn(C)c2C)C2CC2)c(C)o1,37%,?,12µM*,?,?,?
CCN(Cc1ccccc1)S(=O)(=O)c1cc(C(=O)NC2CCCCCC2)ccc1OC,?,?,?,?,-32,?
O=C(CN1CCCCCC1)NC(c1ccccc1)c1ccccc1,?,-23%[46.1 µM],?,29%,?,?
Cn1nc(C(C)(C)C)cc1C(=O)NCc1ccc(N2CCCC2=O)cc1,?,-28%,-12%,?,-100*,?
CC(C)C(=O)Nc1nc(-c2ccc([N+](=O)[O-])cc2)cs1,91%,/,35%,?,?,/
COCCCNC(=O)c1ccc(CSc2nc3cccnc3n2Cc2ccc(OC)cc2)cc1,/,-15%[46.1 µM],/,/,100,/
Cc1ccc(CNC(=O)c2c(-c3ccccc3F)noc2C)o1,/,4%[46.1 µM],/,/,-4,/
O=C(Cn1ncc(Cl)c(Cl)c1=O)N1CCc2ccccc21,-16%,?,15%,?,-95*,?
CCN(Cc1ccccc1)C(=O)CCc1c(C)nc2c(c(C)nn2-c2ccc(C)c(C)c2)c1C,/,15%[46.1 µM],/,/,15,14%[46.1 µM]
c1cncc(-c2nc(NCc3ccc4c(c3)OCO4)c3ccccc3n2)c1,10µM*,/,13µM*,11µM*,0,/
